An excerpt weighted towards active compounds, which were near 27% of everything screened.
Cav32 inh – Cav3.2 calcium influx blockers – cell-based, Fluo-4 calcium fluorescence, FDSS, MLSMR library, primary screen. Cav3.2-expressing cells; stronger effect = lower value. B-score at 10 µM. actives 4% (n = 100,000). AID 449739, 2010;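 active = single-dose well whose peak fluorescence ratio is a statistical outlier from its plate by either plate-standardised score or position-corrected B-score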
CYP2C9 act – human CYP2C9 activators, primary screen, biochemical, luminescence. Cytochrome P450 2C9 (Homo sapiens), P11712. recombinant CYP2C9, luciferin-H conversion; stronger effect = higher value; factor 1 = untreated enzyme, 0 = blocked. activation factor at 5 µM. actives 1.4% (n = 96,000);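 active = activation factor of 2 or more for CYP2C9 at a 5 µM dose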;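 note: 0 = sulfaphenazole-blocked wells and 1 = vehicle-only wells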
Pyk2 oligo antag – antagonists of Pyk2 self-association, primary screen, Q293 cells, FERM NanoBiT luminescence, HTS | Protein-tyrosine kinase 2-beta (Homo sapiens), Q14289 | stronger effect = lower value | z-score (the deposit names both 25 µM and 10 µM) | actives 0.83% (n = 99,000);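 active = Z-score of -3 or lower, scaled per plate to the spread of control and sample wells; inactive = z-score above -3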;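 note: negative z-score means lost luminescence so less FERM oligomerization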
CYP2C19 inhib – blockers of cytochrome P450 2C19 activity – biochemical, luminescence, ADME assay, primary screen; P33261; CYP2C19 Supersomes, luciferin-H EGE luminescence, 30 min; inhibition, % at 5 µM; AID 778, 2007; actives 21% (n = 96,000);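 active = CYP2C19 inhibition above a set limit at 5 µM in the primary screen, cut at about 50% in these data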;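 note: plate controls were negative control wells for no effect and 2.5 mM tranylcypromine positive control for full effect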
Target sequence (P33261 whole entry, looked up): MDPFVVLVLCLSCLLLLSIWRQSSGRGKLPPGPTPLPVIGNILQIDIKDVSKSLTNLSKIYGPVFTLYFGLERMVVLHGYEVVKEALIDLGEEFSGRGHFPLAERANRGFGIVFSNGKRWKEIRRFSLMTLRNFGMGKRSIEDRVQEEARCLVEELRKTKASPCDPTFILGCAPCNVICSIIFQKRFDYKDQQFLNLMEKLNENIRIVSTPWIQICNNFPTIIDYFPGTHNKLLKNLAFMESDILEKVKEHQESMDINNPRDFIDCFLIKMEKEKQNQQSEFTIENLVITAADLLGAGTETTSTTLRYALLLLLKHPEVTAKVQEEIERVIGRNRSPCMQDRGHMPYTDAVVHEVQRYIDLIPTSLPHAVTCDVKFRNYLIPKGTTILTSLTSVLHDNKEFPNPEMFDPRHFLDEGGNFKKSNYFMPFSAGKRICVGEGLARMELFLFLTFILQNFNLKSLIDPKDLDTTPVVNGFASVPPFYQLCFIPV
CYP2C9 inh – blockers of cytochrome P450 2C9 activity – biochemical, luminescence, ADME assay, primary screen; inhibition, % at 5 µM; CYP2C9 Supersomes, luciferin-H conversion; P11712; actives 20% (n = 96,000);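 active = blocking of liver enzyme CYP2C9 beyond about 50% at 5 µM, limit read from the data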
CYP2C19 activ – human CYP2C19 activators, primary screen, biochemical, luminescence | recombinant CYP2C19, luciferin-H EGE luminescence; stronger effect = higher value; 0 = fully inhibited enzyme, 1 = untreated enzyme | Cytochrome P450 2C19 (Homo sapiens), P33261 | 96,000 tested, under 10 active | AID 1025, 2008 | activation factor at 5 µM;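 active = activation factor of at least 2 at 5 µM in the primary screen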;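 note: 0 = wells with 2.5 mM tranylcypromine and 1 = vehicle-only wells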
An asterisk follows results filed as active; x = not tested or not shown.

SMILES	Cav32 inh	CYP2C9 act	Pyk2 oligo antag	CYP2C19 inhib	CYP2C9 inh	CYP2C19 activ
N#Cc1c(-c2ccc(Cl)cc2)ccn2nc(CCC(=O)O)nc12	0.533	0.9	-0.05	13.3	12.4	0.9
CCN(CC)S(=O)(=O)c1cc(NC(=O)Cn2cnc3ccccc3c2=O)ccc1C	x	0.5	-0.9	42.2	53.0*	0.6
COc1ccc(C2/C(=C(/O)c3ccccc3)C(=O)C(=O)N2CC(C)O)c(OC)c1 (centres undefined)	-0.907	0.8	0.5	1.2	17.7	1
COc1cccc(NC(=O)c2ccc(-n3cccn3)nc2)c1	1.46	0.8	0.36	18.2	21.8	0.8
COc1ccc(OC(C)C(=O)N2CCN(c3ccccn3)CC2)cc1 (centres undefined)	0.285	0.7	0.66	21.0	29.8	0.8
CN1C(=O)CC(n2c(CO)nc3ccccc32)C1=O (centres undefined)	1.27	0.7	-0.07	21.1	27.4	0.8
Nc1cnc(CNc2ccccc2Cl)cn1	0.62	x	x	x	x	x
Cc1ccc(N(C)C(=O)N2CCN(S(=O)(=O)c3ccc(C)cc3)CC2)cc1	-1.56	0.4	x	94.6*	56.2*	0.1
CCN1CCN(c2nc3c(c(=O)[nH]c(=O)n3C)n2CCCSc2ncccn2)CC1	-0.0333	1.1	-0.3	-16.2	-13.4	1.2
CC(C)C(O)P(=O)(OCc1ccccc1)c1ccc(N(C)C)cc1 (centres undefined)	0.247	0.9	1.07	53.6*	5.0	0.5
O=C(c1cccn2c(=O)c3cc(Br)ccc3nc12)N1CCN(c2ccccn2)CC1	0.136	0.4	-0.25	10.3	59.1*	0.9
O=C(NCC1CC1)c1ccc(Nc2nc3ccc(Br)cc3[nH]2)cc1	-0.0862	0.3	x	31.9	69.2*	0.7
CCOC(=O)c1ccc(N2C(=O)c3n[nH]c(C)c3C2c2ccccn2)cc1 (centres undefined)	x	0.3	x	42.1	69.3*	0.6
CCOC(=O)Cc1csc(NC(=O)CSc2nnc(-c3ccc(F)cc3)o2)n1	-0.142	0.4	2.6	16.5	56.3*	0.8
COc1ccc(CCNC(=O)Cn2cnc3c(cnn3-c3ccccc3Cl)c2=O)cc1OC	1.29	1	-0.39	14.5	3.8	0.9
COc1cccc(CNC(=O)C(CCSC)NS(=O)(=O)c2ccc3c(c2)oc(=O)n3C)c1 (centres undefined)	x	1	-0.08	6.4	3.5	0.9
COc1ccc(Cn2nnnc2C(C(C)C)N(Cc2ccco2)Cc2cccs2)cc1 (centres undefined)	-3.86*	0.3	1.62	56.4*	66.0*	0.4
COc1ccc(CN2CCN(C(=O)c3cc(OC)c(OC)c(OC)c3)CC2)cc1OC	0.734	x	1.09	x	x	x
CCCCC(=O)NC1(C(F)(F)F)C(=O)Nc2c1c(=O)n(C)c(=O)n2C (centres undefined)	-0.0411	1	-0.79	10.9	0.3	0.9
CC(C)=NOCc1ccc(-c2cn([C@@H]3COC[C@H]3O)nn2)cc1	1.51	x	x	x	x	x
Cc1ccsc1C1Nc2ccc3ncccc3c2C2=C1C(=O)CC(C)(C)C2 (centres undefined)	-3.86*	0.2	-1	98.4*	80.0*	0
CC(C)C(C)NC(=O)COc1ccc(-c2ccccc2)cc1 (centres undefined)	-0.982	0.1	-1.08	18.0	87.2*	0.8
Cc1cccc(Oc2nc(-c3cccc([N+](=O)[O-])c3)nc3ccccc23)c1C	-1.18	0.9	0.22	-1.9	11.0	1
CCOC(=O)c1c(C)[nH]c(O)c1C=Nc1ccc(Cl)cc1	0.1	1	1.34	-6.5	4.3	1.1
OCCN(CCO)Cc1csc2ccccc12	x	x	1.67	x	x	x
SMILES	Cav32 inh	CYP2C9 act	Pyk2 oligo antag	CYP2C19 inhib	CYP2C9 inh	CYP2C19 activ
CCCn1nc(NC(=O)c2cccs2)c2cc3ccccc3nc21	-1.59	0.5	0.01	25.6	48.1	0.7
CC1(C)CC(NC(=O)c2coc(=O)c(Br)c2)CC(C)(C)N1	1.21	0.9	0.3	0.5	12.8	1
CC1CN(c2nc3ccccn3c(=O)c2/C=C(\C#N)S(=O)(=O)c2ccccc2)CC(C)O1 (centres undefined)	1.22	0.2	-2.47	84.6*	83.9*	0.2
Cn1c(Cc2cccs2)nnc1SC/C=C/c1ccccc1	-1.31	x	2.36	x	x	x
CCCn1nc(C(=O)NCc2ccccn2)c2ccccc2c1=O	1.11	0.5	0.89	15.2	45.4	0.8
COc1cc(CNC2CCCC2)cc(OC)c1	-0.0684	0.6	0.37	71.2*	39.8	0.3
CC(=O)Nc1ccc(NC(=O)CSc2nnc(-c3ccccc3)n2Cc2ccc3c(c2)OCO3)cc1	1.1	0.7	-1.28	24.6	29.9	0.8
O=C(NCc1ccccc1)c1ccco1	-0.154	x	-0.61	x	x	x
Cc1ccc(C(=O)COC(=O)C2CC(=O)N(c3nc(-c4ccccc4)cs3)C2)cc1C (centres undefined)	-1.28	0.1	1.48	12.9	90.3*	0.9
Cc1ccc(-c2ccc(=O)n(CCC(=O)NCCN3CCCCC3C)n2)cc1 (centres undefined)	0.68	1	0.42	-2.8	-3.1	1
COc1ccc(-c2oc3ncnc(NCCCN4CCOCC4)c3c2-c2ccc(OC)cc2)cc1	0.0359	0.1	-1.83	24.1	94.5*	0.8
COc1ccc(N2CCN(C(=O)CCNS(=O)(=O)c3ccc(Br)s3)CC2)cc1	-3.64	0.1	2.23	80.0*	90.8*	0.2
CCOC1(OCC)C(c2ccc(Cl)cc2)C(C#N)(C#N)C1(OCC)OCC (centres undefined)	x	0.5	-1.84	40.4	48.5	0.6
O=c1cc(N2CCN(c3ccc(F)cc3)CC2)[nH]c(=O)n1Cc1ccc(F)cc1	-8.8*	1	x	5.0	1.7	0.9
Cc1nn(-c2ccccc2)c(C)c1/C=N/NC(=O)c1cc(-c2ccccc2)n[nH]1	-3.74	0.1	-3.04*	69.8*	86.1*	0.3
Cc1nc(NCc2ccco2)c2oc3ccccc3c2n1	x	0.4	-0.05	77.0*	62.9*	0.2
COc1nc(N/N=C/c2cc3c(cc2Br)OCO3)nc(N2CCOCC2)n1	0.818	0.2	-2.64	34.7	77.4*	0.7
CC(=O)NC(CCS(C)(=O)=O)C(=O)Nc1cccc2ccccc12 (centres undefined)	1.62	0.5	x	6.5	54.1*	0.9
COc1ccc(OC)c(NC(=O)CSc2nnnn2-c2ccccc2F)c1	-0.236	1.1	-1.81	21.9	-13.7	0.8
O=C(CN(Cc1ccccc1)C(=O)CCC(=O)Nc1ccccn1)NCc1ccco1	-1.16	0.7	0.74	58.9*	28.5	0.4
O=C(CSc1nnc(-c2ccc3c(c2)OCO3)n1-c1ccccc1)c1ccc(Cl)cc1	x	x	0.6	x	x	x
COc1ccc(NC(=S)NCCN2CCOCC2)c(OC)c1	0.61	x	0.94	x	x	x
CCCCNCCCOc1cccc(Cl)c1Cl	-0.242	1.3	0.33	27.2	-26.1	0.7
CCOc1cc(-c2c(C)c(CC)nc(N)c2C#N)ccc1O	-0.673	0.8	-1.77	62.8*	23.2	0.4
CCOC(=O)c1ccc(Nc2ncnc3ccc(C)cc23)cc1	-0.0685	1.1	-0.93	18.6	-5.2	0.8

Screens deposited in PubChem by several laboratories.
